Experimental data: the supplement of paper PMC8728848
Only a selection was taken, and the strongest signals are over-represented in it overall.

What was measured:
Assay in all cases: glycan array binding signal (z-score within array); higher = stronger binding
Conditions in all cases: glycan notation: IUPAC condensed, linker removed
[1] = biological target: Fuc(a1-2)Gal(b1-3)GalNAc(b1-3)Gal
How it was run: (§1)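 The Consortium for Functional Glycomics database supplied 3228 glycan arrays, of which those lacking an available protein sequence were dropped. The binding signal, a within-array Z-score, was averaged across arrays of the same protein sequence and across linkers. Negative scores can be read as non-binding.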

[2] = biological target: Fuc(a1-2)Gal(b1-4)[Fuc(a1-3)]GlcNAc(b1-2)Man(a1-3)[Fuc(a1-2)Gal(b1-4)[Fuc(a1-3)]GlcNAc(b1-2)Man(a1-6)]Man(b1-4)GlcNAc(b1-4)GlcNAc
How it was run: as §1

[3] = biological target: Fuc(a1-3)[Gal3S(b1-4)]Glc6S
How it was run: as §1

Gal(a1-3)Gal(b1-4)Glc = biological target: Gal(a1-3)Gal(b1-4)Glc
How it was run: as §1

Gal(a1-3)GalNAc = biological target: Gal(a1-3)GalNAc
How it was run: as §1

Gal(b1-3)GalNAc = biological target: Gal(b1-3)GalNAc
How it was run: as §1

[4] = biological target: Gal(b1-3)[Fuc(a1-4)]GlcNAc(b1-2)Man(a1-3)[Gal(b1-3)[Fuc(a1-4)]GlcNAc(b1-2)Man(a1-6)]Man(b1-4)GlcNAc(b1-4)GlcNAc
How it was run: as §1

[5] = biological target: Gal(b1-4)GlcNAc(b1-3)Gal(b1-4)GlcNAc(b1-3)Gal(b1-4)GlcNAc
How it was run: as §1

[6] = biological target: Gal3S(b1-4)[Fuc(a1-3)]Glc
How it was run: as §1

GalNAc(a1-3)GalNAc = biological target: GalNAc(a1-3)GalNAc
How it was run: as §1

GalNAc(b1-3)GalNAc = biological target: GalNAc(b1-3)GalNAc
How it was run: as §1

[7] = biological target: GalNAc(b1-4)GlcNAc(b1-2)Man(a1-3)[GalNAc(b1-4)GlcNAc(b1-2)Man(a1-6)]Man(b1-4)GlcNAc(b1-4)GlcNAc
How it was run: as §1

GlcA(b1-3)GlcNAc = biological target: GlcA(b1-3)GlcNAc
How it was run: as §1

[8] = biological target: GlcNAc(a1-3)Gal(b1-4)GlcNAc
How it was run: as §1

[9] = biological target: GlcNAc(a1-4)Gal(b1-3)GlcNAc
How it was run: as §1

[10] = biological target: GlcNAc(b1-2)Gal(b1-3)GalNAc
How it was run: as §1

[11] = biological target: GlcNAc(b1-3)Gal(b1-3)GalNAc
How it was run: as §1

[12] = biological target: GlcNAc(b1-3)[GlcNAc(b1-4)][GlcNAc(b1-6)]GlcNAc
How it was run: as §1

[13] = biological target: Man(a1-2)Man(a1-3)[Man(a1-6)]Man(a1-6)[Man(a1-2)Man(a1-3)]Man(b1-4)GlcNAc(b1-4)GlcNAc
How it was run: as §1

Neu5Ac(a2-3)Gal = biological target: Neu5Ac(a2-3)Gal
How it was run: as §1

[14] = biological target: Neu5Ac(a2-3)Gal(b1-3)[Neu5Ac(a2-6)]GalNAc
How it was run: as §1

[15] = biological target: Neu5Ac(a2-3)Gal(b1-4)GlcNAc(b1-3)Gal(b1-4)[Fuc(a1-3)]GlcNAc
How it was run: as §1

[16] = biological target: Neu5Ac(a2-3)Gal(b1-4)[Fuc(a1-3)]GlcNAc(b1-6)[Gal(b1-3)]GalNAc
How it was run: as §1

[17] = biological target: Neu5Ac(a2-3)[GalNAc(b1-4)]Gal(b1-4)GlcNAc
How it was run: as §1

[18] = biological target: Neu5Ac(a2-8)Neu5Ac(a2-8)Neu5Ac(a2-3)[GalNAc(b1-4)]Gal(b1-4)Glc
How it was run: as §1

Neu5Gc(a2-6)GalNAc = biological target: Neu5Gc(a2-6)GalNAc
How it was run: as §1

Fuc(a1-2)Gal(b1-4)GlcNAc = biological target: Fuc(a1-2)Gal(b1-4)GlcNAc
How it was run: as §1

[19] = biological target: Fuc(a1-2)Gal(b1-4)[Fuc(a1-3)]GlcNAc
How it was run: as §1

[20] = biological target: Fuc(a1-2)Gal(b1-4)[Fuc(a1-3)]GlcNAc(b1-3)Gal(b1-4)[Fuc(a1-3)]GlcNAc(b1-3)Gal(b1-4)[Fuc(a1-3)]GlcNAc
How it was run: as §1

[21] = biological target: Fuc(a1-2)[GalNAc(a1-3)]Gal(b1-4)[Fuc(a1-3)]GlcNAc
How it was run: as §1

[22] = biological target: Gal(b1-3)GalNAc(b1-4)Gal(b1-4)Glc
How it was run: as §1

[23] = biological target: Gal(b1-3)GlcNAc(b1-3)Gal(b1-3)GlcNAc
How it was run: as §1

[24] = biological target: Gal(b1-4)GlcNAc(b1-2)Man(a1-3)Man(b1-4)GlcNAc(b1-4)GlcNAc
How it was run: as §1

[25] = biological target: Gal(b1-4)GlcNAc(b1-2)Man(a1-3)[Gal(b1-4)GlcNAc(b1-2)Man(a1-6)]Man(b1-4)GlcNAc(b1-4)GlcNAc
How it was run: as §1

[26] = biological target: Gal(b1-4)GlcNAc(b1-6)GalNAc
How it was run: as §1

Gal3S(b1-4)GlcNAc = biological target: Gal3S(b1-4)GlcNAc
How it was run: as §1

Gal3S(b1-4)GlcNAc6S = biological target: Gal3S(b1-4)GlcNAc6S
How it was run: as §1

Gal6S(b1-4)GlcNAc6S = biological target: Gal6S(b1-4)GlcNAc6S
How it was run: as §1

Glc(a1-4)Glc = biological target: Glc(a1-4)Glc
How it was run: as §1

[27] = biological target: GlcNAc(a1-4)Gal(b1-4)GalNAc
How it was run: as §1

[28] = biological target: GlcNAc(a1-4)Gal(b1-4)GlcNAc(b1-3)Gal(b1-4)GlcNAc
How it was run: as §1

[29] = biological target: GlcNAc(b1-2)Man(a1-3)[GlcNAc(b1-2)Man(a1-6)]Man(b1-4)GlcNAc(b1-4)[Fuc(a1-6)]GlcNAc
How it was run: as §1

GlcNAc(b1-3)GalNAc = biological target: GlcNAc(b1-3)GalNAc
How it was run: as §1

[30] = biological target: GlcNAc(b1-3)[GlcNAc(b1-6)]Gal(b1-4)GlcNAc
How it was run: as §1

Kdn(a2-3)Gal(b1-3)GalNAc = biological target: Kdn(a2-3)Gal(b1-3)GalNAc
How it was run: as §1

[31] = biological target: Man(a1-2)Man(a1-6)[Man(a1-3)]Man(a1-6)[Man(a1-2)Man(a1-2)Man(a1-3)]Man(b1-4)GlcNAc(b1-4)GlcNAc
How it was run: as §1

[32] = biological target: Neu5Ac(a2-3)Gal(b1-3)GlcNAc6S
How it was run: as §1

[33] = biological target: Neu5Ac(a2-3)Gal(b1-4)GlcNAc(b1-6)[Neu5Ac(a2-3)Gal(b1-3)]GalNAc
How it was run: as §1

[34] = biological target: Neu5Ac(a2-3)Gal(b1-4)GlcNAc6S
How it was run: as §1

[35] = biological target: Neu5Ac(a2-3)Gal(b1-4)[Fuc(a1-3)]GlcNAc(b1-3)Gal(b1-4)GlcNAc
How it was run: as §1

[36] = biological target: Neu5Gc(b2-6)Gal(b1-4)GlcNAc
How it was run: as §1

B1: CTLX (Homo sapiens), Q6UXS0 (protein)
chain: SLCPLFWMEFKGHCYRFFPLNKTWAEADLYCSEFSVGRKSAKLASIHSWEENVFVYDLVNSCVPGIPADVWTGLHDHRQEGQFEWTDGSSYDYSYWDGSQPDDGVHADPEEEDCVQIWYRPTSALRSWNDNTCSRKFPFVCKIPSLTIH
B1 was tested, and the “glycan array binding signal (z-score)” value [1] was 0.292, the “glycan array binding signal (z-score)” value [2] was 3.01 and the “glycan array binding signal (z-score)” value [3] was 5.87. For the same binder, the “glycan array binding signal (z-score)” value (Gal(a1-3)Gal(b1-4)Glc) was 1.11, the “glycan array binding signal (z-score)” value (Gal(a1-3)GalNAc) was -1.04 and the “glycan array binding signal (z-score)” value (Gal(b1-3)GalNAc) was 0.235. The “glycan array binding signal (z-score)” value [4] was 4.2, the “glycan array binding signal (z-score)” value [5] was -0.836 and the “glycan array binding signal (z-score)” value [6] was -0.137. The “glycan array binding signal (z-score)” value (GalNAc(a1-3)GalNAc) was -0.619, the “glycan array binding signal (z-score)” value (GalNAc(b1-3)GalNAc) was -0.421 and the “glycan array binding signal (z-score)” value [7] was 0.305. For the same binder, the “glycan array binding signal (z-score)” value (GlcA(b1-3)GlcNAc) was 0.103, the “glycan array binding signal (z-score)” value [8] was -0.363 and the “glycan array binding signal (z-score)” value [9] was 3.54. For the same binder, the “glycan array binding signal (z-score)” value [10] was -0.988, the “glycan array binding signal (z-score)” value [11] was 4.33 and the “glycan array binding signal (z-score)” value [12] was -0.646. The “glycan array binding signal (z-score)” value [13] was -0.346, the “glycan array binding signal (z-score)” value (Neu5Ac(a2-3)Gal) was -0.528 and the “glycan array binding signal (z-score)” value [14] was 0.498. The “glycan array binding signal (z-score)” value [15] was -0.47, the “glycan array binding signal (z-score)” value [16] was 4 and the “glycan array binding signal (z-score)” value [17] was -0.041. The “glycan array binding signal (z-score)” value [18] was -1.09 and the “glycan array binding signal (z-score)” value (Neu5Gc(a2-6)GalNAc) was -0.736.

B2: GALT1 615 (Arabidopsis thaliana), Q8L7F9 (protein)
chain: DPMRGSHHHHHHGMASMTGGQQMGRDLYDDDDKSRLQKPYITAAASVVVTPNTTLPMEWLRITLPDFMKEARNTQEAISGDDIAVVSGLFVEQNVSKEEREPLLTWNRLESLVDNAQSLVNGVDAIKEAGIVWESLVSAVEAKKLVDVNENQTRKGKEELCPQFLSKMNATEADGSSLKLQIPCGLTQGSSITVIGIPDGLVGSFRIDLTGQPLPGEPDPPIIVHYNVRLLGDKSTEDPVIVQNSWTASQDWGAEERCPKFDPDMNKKVDDLDECNKMVGGEINRTSSTSLQSNTSRGVPVAREASKHEKYFPFKQGFLSVATLRVGTEGMQMTVDGKHITSFAFRDTLEPWLVSEIRITGDFRLISILA
With B2 the “glycan array binding signal (z-score)” value [1] was 8.63, the “glycan array binding signal (z-score)” value (Fuc(a1-2)Gal(b1-4)GlcNAc) was -0.374 and the “glycan array binding signal (z-score)” value [19] was 4.77. For the same binder, the “glycan array binding signal (z-score)” value [20] was 1.95, the “glycan array binding signal (z-score)” value [21] was 1.82 and the “glycan array binding signal (z-score)” value [22] was -0.508. The “glycan array binding signal (z-score)” value [23] was -0.271, the “glycan array binding signal (z-score)” value [24] was -0.484 and the “glycan array binding signal (z-score)” value [25] was 0.081. For the same binder, the “glycan array binding signal (z-score)” value [26] was -0.439, the “glycan array binding signal (z-score)” value (Gal3S(b1-4)GlcNAc) was -0.208 and the “glycan array binding signal (z-score)” value (Gal3S(b1-4)GlcNAc6S) was -0.044. The “glycan array binding signal (z-score)” value (Gal6S(b1-4)GlcNAc6S) was -0.309, the “glycan array binding signal (z-score)” value (Glc(a1-4)Glc) was 3.74 and the “glycan array binding signal (z-score)” value [27] was 8. The “glycan array binding signal (z-score)” value [28] was -0.46, the “glycan array binding signal (z-score)” value [29] was 6.45 and the “glycan array binding signal (z-score)” value (GlcNAc(b1-3)GalNAc) was -0.386. For the same binder, the “glycan array binding signal (z-score)” value [30] was -0.348, the “glycan array binding signal (z-score)” value (Kdn(a2-3)Gal(b1-3)GalNAc) was -0.772 and the “glycan array binding signal (z-score)” value [31] was -0.415. The “glycan array binding signal (z-score)” value [32] was -0.079, the “glycan array binding signal (z-score)” value [33] was -0.225 and the “glycan array binding signal (z-score)” value [34] was -0.078. The “glycan array binding signal (z-score)” value [35] was 0.904 and the “glycan array binding signal (z-score)” value [36] was -0.419.
